# Results filed as inconclusive are left out. A number with no mark means an inactive call. Activity calls are given as the source filed them. Calls follow the shape of the dose curve; as a rule, active = well fitted activation curve with a large enough effect; inconclusive = small, poorly fitted or top-dose-only effect; inactive = flat fitted curve, though single readings scatter.
# Biological target: Pyruvate kinase PKM (Homo sapiens) (UniProt P14618)
# Assay: Confirmation Concentration-Response Assay for Activators of Human Muscle isoform 2 Pyruvate Kinase: for Probe SAR; also: nearly all actives have a fitted effect of over 60% in size; as to activity change, positive = activation: % of control where 0% means no effect
# Settings: purified PKM2, ATP generation, Kinase-Glo luminescence; series mostly up to 57.5 µM; activity change, positive = activation: at the top concentration
# Excerpt: NIH Chemical Genomics Center [NCGC]
# Matthew G. Vander Heiden, M.D., Ph.D. [Harvard Medical School, 77 Avenue Louis Pasteur, Boston, MA 02115]
# Human pyruvate kinase muscle 2 (hPK-M2) enzyme was supplied as a highly purified (>95% pure) preparation from Harvard Medical School and assayed for its ability to generate ATP from ADP using phosphoenolpyruvate (PEP) as a substrate. ATP generation was detected in a coupled reaction by luciferase-mediated luminescence, an ATP-dependent process. […] The enzyme was assayed at an intermediate level of activity to screen for both inhibitors and activators.
# NCGC Assay Protocol Summary:
# Three uL of substrate mix (at r.t.) in assay buffer (50 mM Imidazole pH7.2, 50 mM KCl, 7 mM MgCl2, 0.01% Tween 20, 0.05% BSA) was dispensed into white solid bottom 1,536 well microtiter plates so that the final concentrations of substrates in the assay were 0.1 mM ADP and 0.5 mM PEP. 23 nL of compound were delivered by a pin tool and 1 uL of enzyme mix (final concentration of 0.1 nM) in assay buffer (4 degree Celsius) was added. Plates were incubated at room temperature for 1 hour. Two uL of detection mix (Kinase-Glo, Promega; at 4 degree Celsius protected from light) was added and luminescence read by a ViewLux (Perkin Elmer) at 1 second exposure/plate. Data were normalized to the uninhibited (column 3) and AC100 inhibition (no enzyme in column 2). To monitor activation, the first column contained a titration of the activator, NCGC00031955-03 (16-point 1:2 dilutions in duplicate starting at 57 uM) and the first 16 rows of column 4 contained 57 uM of NCGC00031955-03.
# Potency is read from the fitted curve at half-maximal effect.
# Pyruvate kinase PKM (Homo sapiens), sequence (P14618 whole entry, looked up, canonical isoform): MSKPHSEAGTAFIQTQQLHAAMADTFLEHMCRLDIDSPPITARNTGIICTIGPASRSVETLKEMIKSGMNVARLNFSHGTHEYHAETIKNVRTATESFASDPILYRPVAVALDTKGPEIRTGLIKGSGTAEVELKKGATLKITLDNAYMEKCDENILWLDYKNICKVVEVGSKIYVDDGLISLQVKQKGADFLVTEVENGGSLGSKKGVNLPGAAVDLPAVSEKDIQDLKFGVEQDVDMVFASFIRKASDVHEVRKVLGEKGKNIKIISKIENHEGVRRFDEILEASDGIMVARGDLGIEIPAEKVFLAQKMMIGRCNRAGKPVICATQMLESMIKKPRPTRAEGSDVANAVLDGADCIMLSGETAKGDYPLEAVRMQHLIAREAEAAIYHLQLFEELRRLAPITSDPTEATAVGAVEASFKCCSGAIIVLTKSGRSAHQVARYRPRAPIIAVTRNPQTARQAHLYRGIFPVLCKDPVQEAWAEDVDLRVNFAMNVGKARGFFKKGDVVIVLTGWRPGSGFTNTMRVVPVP
Structure (SMILES),"activity change, positive = activation [%]",Potency
COc1ccc(OC2=NS(=O)(=O)c3ccccc32)cc1,11.5,
O=C1c2ccccc2C(=O)N1c1cnc2ccccc2c1,5.74,
O=C1c2ccccc2C(=O)N1c1ncccc1O,15.4,
O=S1(=O)N=C(Oc2ccccc2)c2ccccc21,10.6,
COc1cc(F)c(S(=O)(=O)N2CCN(S(=O)(=O)c3ccco3)CC2)c(F)c1,,183 nM (active)
O=C1c2ccccc2C(=O)N1c1cccc(O)c1,9.55,
CC(=O)Nc1ccc(OC2=NS(=O)(=O)c3ccccc32)cc1,-3.56,
O=C1CCc2cc(S(=O)(=O)Nc3cccc(C(F)(F)F)c3)ccc2N1,,13000 nM (active)
O=C(O)c1ccccc1SC1=NS(=O)(=O)c2ccccc21,,32600 nM [inhibitor] (active)
COc1ccc(-c2nc3cccc(C)n3c2Nc2ccc(C)cc2)cc1,14.6,
Cc1ccc2nc(-c3ccc(C)o3)c(Nc3ccc4c(c3)OCO4)n2c1,29.7,
COC(=O)c1ccccc1S(=O)(=O)Nc1ccc(OC)cc1,3.45,
O=S1(=O)N=C(Oc2ccccc2Br)c2ccccc21,2.94,
Cc1ccc2nc(-c3ccco3)c(Nc3ccccc3)n2c1,8.77,
COc1ccc(Nc2c(-c3ccc(C)o3)nc3ccccn23)cc1,23.2,
Cn1c2cc(S(C)=O)sc2c2cnn(Cc3cccc(O)c3)c(=O)c21 (stereo not given),,130 nM (active)
CCCCN1C(=O)c2ccccc2C1=O,-9.91,
O=C1c2ccccc2C(=O)N1C1CCCCC1,8.3,
O=C1c2ccccc2C(=O)N1c1cccnc1,7.54,
Nc1cccc(S(=O)(=O)N2CCN(S(=O)(=O)c3c(F)cccc3F)CC2)c1,,130 nM (active)

Structure (SMILES),"activity change, positive = activation [%]",Potency
Cc1ccc(-c2nc3cnccn3c2Nc2ccc(C(C)C)cc2)o1,24.6,
Cc1ccn2c(NC3CCCCC3)c(-c3ccc(C)o3)nc2c1,-1.24,
O=S1(=O)N=C(Oc2ccc3ccccc3c2)c2ccccc21,3.06,
COc1ccc(O)cc1,7.63,
O=C1c2ccccc2C(=O)N1c1ccc2ccccc2n1,3.11,
O=C1c2ccccc2C(=O)N1c1ccc2ncccc2c1,5.12,
COc1ccc(-c2nc3ccccn3c2Nc2ccccc2C)cc1,,14600 nM (active)
CNc1cccc(S(=O)(=O)N2CCN(S(=O)(=O)c3ccc4c(c3)OCCO4)CC2)c1,,259 nM (active)
CC(=O)Nc1ccc(S(=O)(=O)N2CCCN(S(=O)(=O)c3ccc4c(c3)OCCO4)CC2)cc1,,4110 nM (active)
O=S(=O)(Nc1ccc(O)c(NS(=O)(=O)c2ccccc2)c1)c1ccccc1,21.5,
Cc1ccc(Nc2c(-c3ccc(C)o3)nc3ccccn23)cc1,20.3,
Cc1ccc(NS(=O)(=O)c2cc3c(cc2N(C)C)NC(=O)CC3)cc1C,,366 nM (active)
O=C1CCc2cc(S(=O)(=O)Nc3ccc4ncccc4c3)ccc2N1,21,
O=C1c2ccccc2C(=O)N1c1cccc(Cl)c1,6.37,
O=C1c2ccccc2C(=O)N1c1nccs1,-2.41,
O=C1CCc2cc([S+](=O)([O-])NC3CCOCC3)ccc2N1,-0.52,
Nc1ccc(S(=O)(=O)N2CCN(S(=O)(=O)c3c(F)cccc3F)CC2)cc1,,919 nM (active)
O=C1CCc2cc(S(=O)(=O)Nc3cccc4ccccc34)ccc2N1,,13000 nM (active)
O=[S+]1([O-])N=C(Oc2cccnc2)c2ccccc21,3.92,
Nc1cc(S(=O)(=O)N2CCN(S(=O)(=O)c3ccc4c(c3)OCCO4)CC2)ccn1,,3260 nM (active)

# Source: PubChem BioAssay AID2533 (National Center for Advancing Translational Sciences (NCATS), 2010)
